The values that follow come from PMC11006913.

Where a chain is given by its changes, count along the chain named.

Holding throughout (assay): PBM; 200 nM protein, PBS
Holding throughout (details): dsDNA, one strand shown

Experiment [1] deals with HOXB9 (Homo sapiens, UniProt P17482 171-250, T197M).
Experiment [2] addresses HOXC9 (Homo sapiens, UniProt P31274 178-260, K195R).
In experiment [3] the target is HOXA7 (Homo sapiens, UniProt P31268 116-202).
In experiment [4] the target is HOXB6 (Homo sapiens, UniProt P17509 132-218, K202E).
Sequence of HOXB6 (Homo sapiens, UniProt P17509 132-218, K202E) (P17509 132-218 K202E): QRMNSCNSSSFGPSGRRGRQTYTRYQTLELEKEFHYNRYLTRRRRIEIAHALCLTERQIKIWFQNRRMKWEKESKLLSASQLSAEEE
In experiment [5] the target is HOXB9 (Homo sapiens, UniProt P17482 171-250).
Sequence of HOXB9 (Homo sapiens, UniProt P17482 171-250) (P17482 171-250): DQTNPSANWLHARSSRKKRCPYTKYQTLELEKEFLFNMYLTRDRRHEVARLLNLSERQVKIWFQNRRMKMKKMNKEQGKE
Experiment [6] has as its target HOXC9 (Homo sapiens, UniProt P31274 178-260).
The target of experiment [7] is HOXC9 (Homo sapiens, UniProt P31274 178-260, R193K).
Sequence of HOXC9 (Homo sapiens, UniProt P31274 178-260, R193K) (P31274 178-260 R193K): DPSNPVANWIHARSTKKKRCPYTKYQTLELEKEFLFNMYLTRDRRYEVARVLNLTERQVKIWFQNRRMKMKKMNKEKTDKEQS
Experiment [8] deals with HOXC10 (Homo sapiens, UniProt Q9NYD6 254-340, K271E).
Sequence of HOXC10 (Homo sapiens, UniProt Q9NYD6 254-340, K271E) (Q9NYD6 254-340 K271E): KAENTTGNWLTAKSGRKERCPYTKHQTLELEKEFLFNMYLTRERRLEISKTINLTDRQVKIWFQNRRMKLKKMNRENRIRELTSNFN
Experiment [9] deals with HOXB9 (Homo sapiens, UniProt P17482 171-250, R186Q).
Sequence of HOXB9 (Homo sapiens, UniProt P17482 171-250, R186Q) (P17482 171-250 R186Q): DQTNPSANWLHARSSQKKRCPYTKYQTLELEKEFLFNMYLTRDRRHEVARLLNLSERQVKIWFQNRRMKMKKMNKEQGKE
Experiment [10] has as its target HOXC9 (Homo sapiens, UniProt P31274 178-260, R222W).
Experiment [11] deals with HOXA7 (Homo sapiens, UniProt P31268 116-202, W177C).
Sequence of HOXA7 (Homo sapiens, UniProt P31268 116-202, W177C) (P31268 116-202 W177C): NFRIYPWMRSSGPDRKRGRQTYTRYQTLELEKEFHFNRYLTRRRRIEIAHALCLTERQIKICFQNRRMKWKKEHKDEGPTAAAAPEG
Experiment [12] concerns the target HOXB6 (Homo sapiens, UniProt P17509 132-218).
In experiment [13] the target is HOXD13 (Homo sapiens, UniProt P35453 263-343, T313R).
Sequence of HOXD13 (Homo sapiens, UniProt P35453 263-343, T313R) (P35453 263-343 T313R): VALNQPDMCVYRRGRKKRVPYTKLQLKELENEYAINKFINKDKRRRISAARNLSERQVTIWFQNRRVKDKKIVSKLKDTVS
The target in experiment [14] is T1, NKX2-6 (Homo sapiens, UniProt A6NCS4 118-204).
T1 sequence: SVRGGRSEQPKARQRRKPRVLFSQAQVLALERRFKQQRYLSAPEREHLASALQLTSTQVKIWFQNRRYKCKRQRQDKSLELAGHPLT

The target of experiment [15] is HOXD13 (Homo sapiens, UniProt P35453 263-343).
Sequence of HOXD13 (Homo sapiens, UniProt P35453 263-343) (P35453 263-343): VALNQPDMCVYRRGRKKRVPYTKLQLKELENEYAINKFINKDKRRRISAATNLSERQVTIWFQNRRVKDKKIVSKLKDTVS
Experiment [16] concerns the target HOXD13 (Homo sapiens, UniProt P35453 263-343, T313A).
Experiment [17] has as its target HOXC10 (Homo sapiens, UniProt Q9NYD6 254-340).
The target of experiment [18] is HOXA4 (Homo sapiens, UniProt Q00056 201-287, W262R).
Sequence of HOXA4 (Homo sapiens, UniProt Q00056 201-287, W262R) (Q00056 201-287 W262R): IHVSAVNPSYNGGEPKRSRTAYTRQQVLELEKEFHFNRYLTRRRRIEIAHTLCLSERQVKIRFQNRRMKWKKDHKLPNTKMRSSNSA
For experiment [19], the target named is HOXA4 (Homo sapiens, UniProt Q00056 201-287, R217L).
Sequence of HOXA4 (Homo sapiens, UniProt Q00056 201-287, R217L) (Q00056 201-287 R217L): as the sequence (Q00056 201-287 W262R) above, with R17L, R62W counted along it
Experiment [20] concerns the target HOXA4 (Homo sapiens, UniProt Q00056 201-287).
In experiment [21] the target is HOXA4 (Homo sapiens, UniProt Q00056 201-287, W262F).
Sequence of HOXA4 (Homo sapiens, UniProt Q00056 201-287, W262F) (Q00056 201-287 W262F): as the sequence (Q00056 201-287 W262R) above, with R62F counted along it
The target of experiment [22] is T2, VENTX (Homo sapiens, UniProt O95231 78-163, R121Q).
T2 sequence: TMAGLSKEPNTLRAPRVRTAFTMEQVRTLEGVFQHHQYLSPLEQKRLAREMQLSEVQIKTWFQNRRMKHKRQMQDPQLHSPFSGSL

Experiment [23] concerns the target T3, PAX4 (Homo sapiens, UniProt O43316 9-242, R200K).
T3 sequence: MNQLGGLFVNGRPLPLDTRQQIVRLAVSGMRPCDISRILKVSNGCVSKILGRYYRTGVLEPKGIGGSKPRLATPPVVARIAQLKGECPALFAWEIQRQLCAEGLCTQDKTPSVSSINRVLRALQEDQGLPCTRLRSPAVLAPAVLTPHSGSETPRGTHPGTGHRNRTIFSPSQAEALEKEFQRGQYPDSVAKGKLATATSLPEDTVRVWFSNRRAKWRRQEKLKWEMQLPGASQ

In experiment [24] the target is T4, PAX4 (Homo sapiens, UniProt O43316 9-242).
T4 sequence: T3 sequence with K192R

In experiment [25] the target is T5, PAX4 (Homo sapiens, UniProt O43316 9-242, R200Q).
T5 sequence: T3 sequence with K192Q

The target in experiment [26] is T6, PAX4 (Homo sapiens, UniProt O43316 9-242, F177V).
T6 sequence: T3 sequence with F169V, K192R

Experiment [27] addresses T7, PAX4 (Homo sapiens, UniProt O43316 9-242, F177Y).
T7 sequence: T3 sequence with F169Y, K192R

Experiment [28] deals with T8, PAX4 (Homo sapiens, UniProt O43316 9-242, R227W).
T8 sequence: T3 sequence with K192R, R219W

For experiment [29], the target named is CRX (Homo sapiens, UniProt O43186 26-111, R41L).
Sequence of CRX (O43186 26-111 R41L): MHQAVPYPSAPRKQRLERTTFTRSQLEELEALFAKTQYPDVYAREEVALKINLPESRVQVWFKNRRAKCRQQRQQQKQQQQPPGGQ
Experiment [30] has as its target ALX4 (Homo sapiens, UniProt Q9H161 200-286, Q225E).

Sequence of HOXB9 (Homo sapiens, UniProt P17482 171-250, T197M) (P17482 171-250 T197M): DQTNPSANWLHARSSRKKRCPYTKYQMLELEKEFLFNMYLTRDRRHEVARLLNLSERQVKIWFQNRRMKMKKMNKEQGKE
Sequence of HOXB6 (Homo sapiens, UniProt P17509 132-218) (P17509 132-218): as the sequence (P17509 132-218 K202E) above, with E71K counted along it
Sequence of HOXC9 (Homo sapiens, UniProt P31274 178-260, K195R) (P31274 178-260 K195R): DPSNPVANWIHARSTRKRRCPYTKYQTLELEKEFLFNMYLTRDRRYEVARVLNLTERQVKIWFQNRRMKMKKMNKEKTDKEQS
Sequence of HOXD13 (Homo sapiens, UniProt P35453 263-343, T313A) (P35453 263-343 T313A): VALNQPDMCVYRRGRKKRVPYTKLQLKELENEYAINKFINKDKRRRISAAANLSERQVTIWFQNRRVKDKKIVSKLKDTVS
Sequence of HOXC9 (Homo sapiens, UniProt P31274 178-260, R222W) (P31274 178-260 R222W): as the sequence (P31274 178-260 R193K) above, with K16R, R45W counted along it
Sequence of HOXA7 (Homo sapiens, UniProt P31268 116-202) (P31268 116-202): as the sequence (P31268 116-202 W177C) above, with C62W counted along it
Sequence of HOXC9 (Homo sapiens, UniProt P31274 178-260) (P31274 178-260): as the sequence (P31274 178-260 R193K) above, with K16R counted along it
Sequence of HOXC10 (Homo sapiens, UniProt Q9NYD6 254-340) (Q9NYD6 254-340): as the sequence (Q9NYD6 254-340 K271E) above, with E18K counted along it
Sequence of HOXA4 (Homo sapiens, UniProt Q00056 201-287) (Q00056 201-287): as the sequence (Q00056 201-287 W262R) above, with R62W counted along it
Sequence of ALX4 (Q9H161 200-286 Q225E): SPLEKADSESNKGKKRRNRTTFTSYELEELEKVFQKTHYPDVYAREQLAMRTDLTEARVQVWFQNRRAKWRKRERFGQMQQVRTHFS

Turning to GACATTAA, the binding signal in experiment [1] is 10 upbm affinity estimate (log intensity, higher = more binding, comparable within an allelic series); in experiment [2], 12.6 upbm affinity estimate (log intensity, higher = more binding, comparable within an allelic series); in [3], 11.2 upbm affinity estimate (log intensity, higher = more binding, comparable within an allelic series); in [4] it was 10 upbm affinity estimate (log intensity, higher = more binding, comparable within an allelic series); in experiment [5] it was 11.8 upbm affinity estimate (log intensity, higher = more binding, comparable within an allelic series); in experiment [6] it was 12.6 upbm affinity estimate (log intensity, higher = more binding, comparable within an allelic series). In addition, the binding signal in [7] was 12.5 upbm affinity estimate (log intensity, higher = more binding, comparable within an allelic series); in experiment [8], 11.9 upbm affinity estimate (log intensity, higher = more binding, comparable within an allelic series); in [9], 11.6 upbm affinity estimate (log intensity, higher = more binding, comparable within an allelic series); in experiment [10] it was 10.9 upbm affinity estimate (log intensity, higher = more binding, comparable within an allelic series); in experiment [11], 8.93 upbm affinity estimate (log intensity, higher = more binding, comparable within an allelic series); in [12] it was 11.7 upbm affinity estimate (log intensity, higher = more binding, comparable within an allelic series).
Consider GCTATTAA, for which the binding signal in [1] was 10 upbm affinity estimate (log intensity, higher = more binding, comparable within an allelic series); in experiment [2], 12.7 upbm affinity estimate (log intensity, higher = more binding, comparable within an allelic series); in [3], 11.4 upbm affinity estimate (log intensity, higher = more binding, comparable within an allelic series); in experiment [4], 9.98 upbm affinity estimate (log intensity, higher = more binding, comparable within an allelic series); in experiment [5] it was 12 upbm affinity estimate (log intensity, higher = more binding, comparable within an allelic series); in experiment [6] it was 12.8 upbm affinity estimate (log intensity, higher = more binding, comparable within an allelic series). The binding signal is 10.7 upbm affinity estimate (log intensity, higher = more binding, comparable within an allelic series) in [13]; 11.8 upbm affinity estimate (log intensity, higher = more binding, comparable within an allelic series) in experiment [14]; 12.7 upbm affinity estimate (log intensity, higher = more binding, comparable within an allelic series) in [7]; 11.8 upbm affinity estimate (log intensity, higher = more binding, comparable within an allelic series) in experiment [15]; 11.8 upbm affinity estimate (log intensity, higher = more binding, comparable within an allelic series) in experiment [8]; 11.5 upbm affinity estimate (log intensity, higher = more binding, comparable within an allelic series) in experiment [16]. Besides, the binding signal in experiment [9] was 11.8 upbm affinity estimate (log intensity, higher = more binding, comparable within an allelic series); in [10], 10.9 upbm affinity estimate (log intensity, higher = more binding, comparable within an allelic series); in experiment [11], 8.84 upbm affinity estimate (log intensity, higher = more binding, comparable within an allelic series); in experiment [12], 11.8 upbm affinity estimate (log intensity, higher = more binding, comparable within an allelic series).
For the sequence ATTTATTA, the binding signal in experiment [1] is 10.1 upbm affinity estimate (log intensity, higher = more binding, comparable within an allelic series); in [2], 12.7 upbm affinity estimate (log intensity, higher = more binding, comparable within an allelic series); in [17] it was 12.5 upbm affinity estimate (log intensity, higher = more binding, comparable within an allelic series); in experiment [4], 10 upbm affinity estimate (log intensity, higher = more binding, comparable within an allelic series); in experiment [5] it was 12 upbm affinity estimate (log intensity, higher = more binding, comparable within an allelic series); in [6], 12.8 upbm affinity estimate (log intensity, higher = more binding, comparable within an allelic series). Further, the binding signal is 10.9 upbm affinity estimate (log intensity, higher = more binding, comparable within an allelic series) in experiment [13]; 12.7 upbm affinity estimate (log intensity, higher = more binding, comparable within an allelic series) in [7]; 12 upbm affinity estimate (log intensity, higher = more binding, comparable within an allelic series) in [15]; 12 upbm affinity estimate (log intensity, higher = more binding, comparable within an allelic series) in [8]; 11.8 upbm affinity estimate (log intensity, higher = more binding, comparable within an allelic series) in [16]; 11.7 upbm affinity estimate (log intensity, higher = more binding, comparable within an allelic series) in [9]. Also, in experiment [10], the binding signal was 11.3 upbm affinity estimate (log intensity, higher = more binding, comparable within an allelic series).
Consider CCCGGTTC, for which the binding signal in experiment [1] is 8.56 upbm affinity estimate (log intensity, higher = more binding, comparable within an allelic series); in [18], 9.88 upbm affinity estimate (log intensity, higher = more binding, comparable within an allelic series); in [2] it was 9.5 upbm affinity estimate (log intensity, higher = more binding, comparable within an allelic series); in [19], 9.82 upbm affinity estimate (log intensity, higher = more binding, comparable within an allelic series); in experiment [5], 8.35 upbm affinity estimate (log intensity, higher = more binding, comparable within an allelic series); in experiment [6], 9.62 upbm affinity estimate (log intensity, higher = more binding, comparable within an allelic series). Also, the binding signal is 9.59 upbm affinity estimate (log intensity, higher = more binding, comparable within an allelic series) in [7]; 9.74 upbm affinity estimate (log intensity, higher = more binding, comparable within an allelic series) in experiment [20]; 8.47 upbm affinity estimate (log intensity, higher = more binding, comparable within an allelic series) in [9]; 9.68 upbm affinity estimate (log intensity, higher = more binding, comparable within an allelic series) in experiment [10]; 9.9 upbm affinity estimate (log intensity, higher = more binding, comparable within an allelic series) in [21].
With TAATGCGA, the binding signal in experiment [22] is 10.2 upbm affinity estimate (log intensity, higher = more binding, comparable within an allelic series); in [23], 11.7 upbm affinity estimate (log intensity, higher = more binding, comparable within an allelic series); in experiment [24] it was 12.1 upbm affinity estimate (log intensity, higher = more binding, comparable within an allelic series); in experiment [25], 11.4 upbm affinity estimate (log intensity, higher = more binding, comparable within an allelic series); in experiment [26], 10.4 upbm affinity estimate (log intensity, higher = more binding, comparable within an allelic series); in experiment [27] it was 10.9 upbm affinity estimate (log intensity, higher = more binding, comparable within an allelic series). Further, the binding signal in experiment [28] is 10.9 upbm affinity estimate (log intensity, higher = more binding, comparable within an allelic series); in [29] it was 10.6 upbm affinity estimate (log intensity, higher = more binding, comparable within an allelic series).
For GCAATAAA, the binding signal in [1] was 10 upbm affinity estimate (log intensity, higher = more binding, comparable within an allelic series); in [2], 13.2 upbm affinity estimate (log intensity, higher = more binding, comparable within an allelic series); in experiment [3], 11.2 upbm affinity estimate (log intensity, higher = more binding, comparable within an allelic series); in experiment [17], 12.8 upbm affinity estimate (log intensity, higher = more binding, comparable within an allelic series); in experiment [4], 9.94 upbm affinity estimate (log intensity, higher = more binding, comparable within an allelic series); in [30] it was 10.5 upbm affinity estimate (log intensity, higher = more binding, comparable within an allelic series). The binding signal was 12.6 upbm affinity estimate (log intensity, higher = more binding, comparable within an allelic series) in [5]; 13.3 upbm affinity estimate (log intensity, higher = more binding, comparable within an allelic series) in [6]; 11 upbm affinity estimate (log intensity, higher = more binding, comparable within an allelic series) in [13]; 13.1 upbm affinity estimate (log intensity, higher = more binding, comparable within an allelic series) in [7]; 12.3 upbm affinity estimate (log intensity, higher = more binding, comparable within an allelic series) in experiment [15]; 12.3 upbm affinity estimate (log intensity, higher = more binding, comparable within an allelic series) in experiment [8]. The binding signal in experiment [16] is 12.1 upbm affinity estimate (log intensity, higher = more binding, comparable within an allelic series); in [9], 12.3 upbm affinity estimate (log intensity, higher = more binding, comparable within an allelic series); in experiment [10] it was 11.4 upbm affinity estimate (log intensity, higher = more binding, comparable within an allelic series); in experiment [11] it was 8.8 upbm affinity estimate (log intensity, higher = more binding, comparable within an allelic series); in experiment [12], 11.7 upbm affinity estimate (log intensity, higher = more binding, comparable within an allelic series).
